High-throughput results: PubChem BioAssay, The Scripps Research Institute Molecular Screening Center
Shown are actives, neighbours in structure and some others; about 4.8% of the full set was active somewhere.
DAX1 inh-1 = blocks DAX1 repression of SF-1 activated StAR promoter | HEK293T StAR-luciferase reporter, SF-1/DAX-1 repression relief | inhibition, % at 6.8 µM | actives 1.1% (n = 370,000);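 active means inhibition above the mean over all tested compounds plus 3 SD, cut at about 3.6% in these data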;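 further: higher inhibition means more luminescence from relief of DAX-1 repression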
SMARCA2 act = SMARCA2 function activation, primary screen. AID 652017. actives 1% (n = 370,000). activation, % at 9.1 µM. MG213 cells, MMTV-luciferase reporter, dexamethasone, overnight; in the data active means activation above about 7.8%
hcDAF12 agonist = H. contortus DAF-12 activation, primary screen | HEK293 hcDAF-12 lit1-tk-luc reporter, luminescence; 0% DMSO, 100% Δ7-dafachronic acid | activation, % at 6.8 µM | AID 652067 | actives 1.4% (n = 370,000);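 active means activation above the mean of all tested compounds plus 3 SD, cut at about 5.5% in these data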
hgDAF12 agonist = hgDAF-12 agonism, primary luciferase screen | AID 687014 | HEK293 GAL4-hgDAF12 UAS-luciferase reporter, agonist luminescence; normalized to butyrate control | actives 1.8% (n = 370,000) | activation, % at 6.8 µM;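 active means activation above a cutoff set at the mean of all screened compounds plus 3 SD, cut at about 10% in these data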
DAX1 inh-2 = NR0B1 (DAX1) inhibition. HEK293 Gal4-DAX1 luciferase reporter, luminescence. actives 0.99% (n = 340,000). inhibition, % at 6.75 µM. P51843;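 active means inhibition above the mean over all tested compounds plus 3 SD, cut at about 4.2% in these data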;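 further: inhibition shows as a rise in luminescence from relieved DAX1 repression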
Target sequence (P51843 207-470 limits assumed): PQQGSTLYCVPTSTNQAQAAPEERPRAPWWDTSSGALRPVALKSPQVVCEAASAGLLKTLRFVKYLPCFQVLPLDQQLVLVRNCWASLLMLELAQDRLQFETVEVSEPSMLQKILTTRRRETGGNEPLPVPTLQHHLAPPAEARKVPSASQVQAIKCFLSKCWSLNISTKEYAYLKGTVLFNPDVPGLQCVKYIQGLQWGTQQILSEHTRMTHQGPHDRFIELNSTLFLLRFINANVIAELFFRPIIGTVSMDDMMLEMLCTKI
ssDAF-12 act = activates DAF-12 receptor from parasite S. stercoralis. HEK293 ssDAF-12/GRIP1 lit1-tk-luc reporter, luminescence; % of 3 µM dafachronic acid response. AID 652126. activation, % at 6.8 µM. actives 1% (n = 370,000);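 active means activation above the mean over all tested compounds plus 3 SD, cut at about 0.9% in these data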
Numbers stand for hits.

Screening O=C(O)c1cccc(Cn2c(Cl)c(/C=N/Nc3ccccc3)sc2=O)c1 returned DAX1 inh-2 inactive.
Screening O=C(NC(c1ccc(F)cc1)c1ccc2ccccc2n1)C1CCN(Cc2cccc(C(F)(F)F)c2)CC1 (stereo not given) returned DAX1 inh-1 3.7, SMARCA2 act inactive, hcDAF12 agonist inactive, hgDAF12 agonist inactive and ssDAF-12 act inactive.
Screening COc1cccc(NC(=O)C(C)OC(=O)c2n[nH]c3ccccc23)c1 (stereo not given) returned DAX1 inh-1 inactive, SMARCA2 act inactive, hcDAF12 agonist inactive, hgDAF12 agonist 11, DAX1 inh-2 inactive and ssDAF-12 act inactive.
For CNc1nc(N)c([N+](=O)[O-])c(NCc2ccccc2)n1 the results were DAX1 inh-1 inactive, SMARCA2 act inactive, hcDAF12 agonist inactive, hgDAF12 agonist inactive, DAX1 inh-2 inactive and ssDAF-12 act inactive.
Screening Cc1cc(=O)[nH]c(N/N=C/c2ccc(F)cc2)n1 returned DAX1 inh-1 inactive, SMARCA2 act inactive, hcDAF12 agonist inactive, hgDAF12 agonist inactive, DAX1 inh-2 inactive and ssDAF-12 act 1.3.
Screening CCc1nnc(NC(=O)c2cccc(OC)c2)s1 returned DAX1 inh-1 3.9, SMARCA2 act inactive, hcDAF12 agonist inactive, hgDAF12 agonist inactive, DAX1 inh-2 inactive and ssDAF-12 act inactive.
For O=C(Nc1ccc(Cl)cc1)C1C2CCCCC21 (stereo not given) the results were DAX1 inh-1 inactive, SMARCA2 act inactive, hcDAF12 agonist inactive, hgDAF12 agonist 11.7, DAX1 inh-2 inactive and ssDAF-12 act 1.2.
Cc1ccc(C(=O)NC2=NCCS2)cc1Cl was read as DAX1 inh-2 inactive.
O=C(COc1ccccc1Cl)Nc1cccnc1 was read as DAX1 inh-1 inactive, SMARCA2 act inactive, hcDAF12 agonist inactive, hgDAF12 agonist 12, DAX1 inh-2 inactive and ssDAF-12 act inactive.
For Cc1cccc(C)c1-n1c(C)cc(/C=N/NC(=O)c2ccncc2)c1C the results were DAX1 inh-1 inactive, SMARCA2 act inactive, hcDAF12 agonist inactive, hgDAF12 agonist inactive, DAX1 inh-2 inactive and ssDAF-12 act inactive.
`Cc1ccc(-c2n[nH]c(=O)c3ccccc23)c(C)c1` gave DAX1 inh-1 inactive, SMARCA2 act inactive, hcDAF12 agonist inactive, hgDAF12 agonist inactive, DAX1 inh-2 inactive and ssDAF-12 act inactive.
`Cc1cccc(C)c1-n1nnnc1C1c2ccccc2C(=O)N1CCc1ccccc1F` (stereo not given) gave DAX1 inh-1 inactive, SMARCA2 act inactive, hcDAF12 agonist inactive, hgDAF12 agonist inactive and ssDAF-12 act inactive.
COc1cccc(/C=N/NC(=O)CCNc2n[nH]c(=O)[nH]c2=O)c1OC was read as DAX1 inh-1 inactive, SMARCA2 act inactive, hcDAF12 agonist inactive, hgDAF12 agonist inactive, DAX1 inh-2 inactive and ssDAF-12 act 1.5.
Screening COc1ccccc1NC(=S)N/N=C/c1cccc(C)c1 returned DAX1 inh-1 inactive, SMARCA2 act inactive, hcDAF12 agonist inactive, hgDAF12 agonist inactive, DAX1 inh-2 inactive and ssDAF-12 act inactive.
`S=C(CSc1ccccc1)Nc1cccc2ccccc12` gave DAX1 inh-1 inactive, SMARCA2 act inactive, hcDAF12 agonist inactive, hgDAF12 agonist inactive, DAX1 inh-2 inactive and ssDAF-12 act inactive.
Screening CN(C)c1ccc(Nc2nc(N)c3ccccc3n2)cc1 returned DAX1 inh-1 inactive, SMARCA2 act inactive, hcDAF12 agonist inactive, hgDAF12 agonist 10.5, DAX1 inh-2 inactive and ssDAF-12 act inactive.
Screening O=[N+]([O-])c1ccc(N(c2ccccc2)c2ccccc2)cc1 returned DAX1 inh-1 inactive, SMARCA2 act inactive, hcDAF12 agonist inactive, hgDAF12 agonist inactive, DAX1 inh-2 inactive and ssDAF-12 act inactive.
Screening COc1ccc(Cl)cc1NC(=O)COC(=O)C1COc2ccccc2O1 (stereo not given) returned DAX1 inh-1 inactive, SMARCA2 act inactive, hcDAF12 agonist inactive, hgDAF12 agonist inactive, DAX1 inh-2 inactive and ssDAF-12 act 1.0.
